Bioassay records as filed in PubChem BioAssay.
KCNQ2 inh: KCNQ2 (rat) channel inhibition | CHO-K1 KCNQ2, FluxOR thallium flux, 20 min; stronger effect = lower value | B-score at 10 µM | 1.1% of 310,000 active;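 active = fluorescence ratio B-score at most minus 3 library SDs, with starting brightness B-score within 2 library SDs, cut at about -5.5 in these data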
KCNQ2 pot: KCNQ2 (rat) channel potentiation | O88943 | CHO-K1 KCNQ2, FluxOR thallium flux fluorescence; stronger effect = higher value | B-score at 10 µM | 0.54% of 310,000 active | AID 2239;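 active = fluorescence ratio B-score at least 3 SD of library B-scores, with initial fluorescence B-score within 3 of them, cut at about 5.3 in these data; same plate scores as AID 2156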;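 also: B-score of peak minus minimum over baseline fluorescence ratio after K+ and Tl+ stimulus; positive B-score means potentiation of KCNQ2 with more thallium influx and brighter signal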
KCNQ2 block conf: rat KCNQ2 channel inhibition, confirmatory screen | activity change, negative = inhibition, % at 10 µM | 57% of 1,000 active | KCNQ2-expressing cells, thallium flux; stronger effect = lower value | AID 493025 | shares compounds with KCNQ2 inh;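 also: 0% = vehicle wells and values are ratio percent relative to vehicle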
KCNQ1 spec: selectivity of KCNQ2 inhibitors against human KCNQ1. KCNQ1-expressing cells, FluxOR thallium flux fluorescence; stronger effect = lower value. activity change, negative = inhibition, % at 10 µM. shares compounds with KCNQ2 inh. AID 493026. 15% of 1,000 active;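 active = activity change at least 3 SD of negative controls below their mean in both duplicate wells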;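 also: CHO cells stably transfected with KCNQ1 and depolarized by potassium stimulus; peak minus minimum fluorescence over baseline after thallium addition; 0% = vehicle negative control and -100% = blank without thallium stimulus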
Target sequence (P51787 whole entry, looked up): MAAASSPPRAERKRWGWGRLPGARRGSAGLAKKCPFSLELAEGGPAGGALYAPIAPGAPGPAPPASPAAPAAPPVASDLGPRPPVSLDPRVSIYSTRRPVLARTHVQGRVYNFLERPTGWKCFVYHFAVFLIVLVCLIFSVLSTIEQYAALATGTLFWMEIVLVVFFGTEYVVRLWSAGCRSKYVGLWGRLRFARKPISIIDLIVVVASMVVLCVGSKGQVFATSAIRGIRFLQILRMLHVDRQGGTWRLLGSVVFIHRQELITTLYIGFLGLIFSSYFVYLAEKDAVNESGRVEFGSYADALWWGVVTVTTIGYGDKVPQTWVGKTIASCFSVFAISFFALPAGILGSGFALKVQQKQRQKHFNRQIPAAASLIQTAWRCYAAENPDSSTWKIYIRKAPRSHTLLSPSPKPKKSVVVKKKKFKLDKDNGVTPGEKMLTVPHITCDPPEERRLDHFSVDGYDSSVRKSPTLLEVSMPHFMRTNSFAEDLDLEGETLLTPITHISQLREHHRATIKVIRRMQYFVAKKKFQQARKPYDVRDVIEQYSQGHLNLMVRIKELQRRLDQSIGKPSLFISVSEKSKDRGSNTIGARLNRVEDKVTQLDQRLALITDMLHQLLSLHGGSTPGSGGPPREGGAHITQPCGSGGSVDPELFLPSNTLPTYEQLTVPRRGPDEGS
CHO parental ctr: activity in parental CHO cells lacking KCNQ2. shares compounds with KCNQ2 inh. thallium flux counter-screen; stronger effect = lower value. AID 493029. activity change, % at 10 µM. 14% of 1,000 active;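 also: 0% = vehicle negative controls with stimulus buffer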
KCNQ2 patch conf: rat KCNQ2 inhibition confirmed by electrophysiology; shares compounds with KCNQ2 inh; KCNQ2-expressing cells, automated patch clamp current; calls only at 10 µM; 49% of 550 active; AID 588531
* = called active by the depositor; i = inactive; / = not tested or not shown; + = active, no number. Sampled rows, rich in hits. Any-hit rate of the full collection: about 1.6%. Unless noted, no rule for the calls is given here.

SMILES	KCNQ2 inh	KCNQ2 pot	KCNQ2 block conf	KCNQ1 spec	CHO parental ctr	others
CC(C)CC1COC(=O)N1 (stereo not given)	i	0.03	/	/	/
C/C(Cl)=C\COc1cc(C)nc2c(Br)cccc12	i	0.01	/	/	/
CCOC(=O)c1c(S(=O)(=O)NCC(=O)Nc2ccc(F)cc2)c(C)n(C)c1C	i	/	/	/	/
COc1ccc(C(=O)N2c3ccccc3C=CC2C#N)cc1 (stereo not given)	i	0.44	/	/	/
CN(C(=O)COc1cc(=O)n(C)c2ccccc12)c1ccc(Cl)cc1	i	/	/	/	/
c1ccc(CCNc2nc(-c3ccccn3)nc3ccccc23)cc1	-8.57*	-8.57	-29.0%*	i	i	KCNQ2 patch conf=i
Cc1cccc2nc(COc3ccc(Cl)c4cccnc34)cn12	-9.13*	-9.13	-29.0%*	i	i	KCNQ2 patch conf=+
Oc1c(Cl)cc(Cl)cc1/C=N/Nc1ncc(Br)cn1	i	/	/	/	/
CCn1c(C(=O)N2CCC(Cc3ccccc3)CC2)cc2sccc21	-7.24*	-7.24	i	i	i
O=C(Cc1ccc(F)cc1)Nc1nccs1	i	/	/	/	/
O=C(NCCn1cc(SCc2ccc(F)cc2)c2ccccc21)c1c(F)cccc1F	i	0.27	/	/	/
O=C(CCc1ccccc1)Oc1ccccc1[N+](=O)[O-]	i	/	/	/	/
O=C(COc1ccc(Br)cc1Cl)NC(=S)N1CCc2ccccc21	i	1.28	/	/	/
c1ccc(C(NCCNC(c2ccccc2)c2ccccc2)c2ccccc2)cc1	-7.23*	-7.23	-28.5%*	i	i	KCNQ2 patch conf=i
Cc1cc2oc(C(=O)N(Cc3ccc(N(C)C)cc3)CC3CCCO3)c(C)c2cc1C (stereo not given)	-8.61*	-8.61	-37.0%*	-35.5%*	-33.5%*	KCNQ2 patch conf=+
COC(=O)c1ccc2c(=O)[nH]c(COC(=O)c3c(-c4ccccc4Cl)noc3C)nc2c1	i	0.98	/	/	/
COc1cc(-c2nc3ccccn3c2NCc2ccccc2)ccc1SC1CCCCC1	-8.7*	-8.7	i	i	i
O=C(Nc1ccccc1C(=O)N1CCCCC1)c1ccccc1C(F)(F)F	i	/	/	/	/
COc1ccc(CCNC(=O)C2=CCN(S(=O)(=O)c3ccc(F)cc3)CC2)cc1OC	i	0.2	/	/	/
N#C[C@H]1[C@H](c2ccccc2)[C@](C#N)(C(=O)c2ccccc2)[C@@H]2C=Cc3ccccc3N21	-8.59*	-8.59	/	/	/
Cc1nc(Nc2ccc3c(c2)OCCO3)c2oc3ccccc3c2n1	-8.05*	-8.05	-31.5%*	-28.0%*	i	KCNQ2 patch conf=i
C#C[C@]1(O)CCC2C3CCC4=CC(=O)CC[C@@H]4C3CC[C@@]21C (stereo not given in full)	i	/	/	/	/
Nc1nc(-c2cc(Cl)cc(Cl)c2OC(F)F)cs1	i	0.48	/	/	/
COc1ccc(-n2c(COc3ccccc3)nnc2SCc2ccc(C#N)cc2)cc1	i	0.05	/	/	/
COc1ccccc1Nc1nc(N)nc(CN2CCN(Cc3ccccc3)CC2)n1	-9.95*	-9.95	-18.5%*	i	i	KCNQ2 patch conf=i
SMILES	KCNQ2 inh	KCNQ2 pot	KCNQ2 block conf	KCNQ1 spec	CHO parental ctr	others
CCC(C)c1ccccc1N1CC(C(=O)N2CCN(S(=O)(=O)c3ccccc3Br)CC2)CC1=O (stereo not given)	i	0.47	/	/	/
Cc1ccc(C(=O)C(c2ccccc2)N2Cc3ccccc3C2=N)cc1 (stereo not given)	-8.55*	-8.55	-31.5%*	i	i	KCNQ2 patch conf=+
Cc1cc(OC(=O)C(C)(C)C)c([N+](=O)[O-])c(=O)[nH]1	i	0.52	/	/	/
O=C(NCc1ccccc1F)C1CCCN(S(=O)(=O)N2CCOCC2)C1 (stereo not given)	i	2.23	/	/	/
Cc1ccc(C2N=C(N)Nc3nc(=O)c4ccccc4n32)cc1 (stereo not given)	i	0.81	/	/	/
CC1CCCN(C(=O)N2c3ccccc3Sc3ccccc32)C1 (stereo not given)	-6.87*	-6.87	-15.0%*	i	i	KCNQ2 patch conf=i
CN(CC(=O)Nc1cccc(F)c1)C(=O)c1csc2c1CCCC2	i	/	/	/	/
CC(C)(C)OC(=O)N1CCC[C@H]1c1nnc(SCc2ccc(Cl)cc2Cl)o1	-7.16*	-7.16	i	i	i
COc1cc(C(=O)OCC(=O)N2CCOCC2)c([N+](=O)[O-])cc1OC	i	0.69	/	/	/
CSCCC(NS(=O)(=O)c1ccc(C)cc1)C(=O)N1CCN(C(c2ccccc2)c2ccccc2)CC1 (stereo not given)	i	/	/	/	/
